Compound activity (PubChem BioAssay)
Shown are actives, neighbours in structure and some others; about 7.9% of the full set was active somewhere.
HCMV inh – qHTS Assay for inhibitors of the human cytomegalovirus (HCMV) | HFF cells, HCMV-luciferase reporter, 72 h; hits give low values | activity change, negative = inhibition, % at 57.5 µM | actives 4.5% (n = 410,000) | AID 1259415, 2018; in the data active means activity change below about -60%; inconclusive means no clear call, values can overlap the other calls; inactive means above about -39%
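Two compound doses tested in HFFs infected with HCMV-luciferase, MOI 1 PFU/cell, 72 h at 37C. Lysate luminescence read with OneGlo; data normalized against buffer-only and 10uM Salinomycin inhibitor controls.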
MARV entry inh – qHTS for inhibitors of binding or entry into cells for Marburg Virus; Marburg virus pseudotyped entry inhibition, cell reporter; Potency, µM (highest dose often 37.8 µM), without a hit: top-dose activity change, negative = inhibition, most hits filed as inhibitors; actives 1.8% (n = 300,000); AID 540276, 2011; calls by dose curve; tested in HEK293 cells; further: potency means the concentration at half of the fitted maximal effect
Lassa entry inh – qHTS for Inhibitors of binding or entry into cells for Lassa Virus. Lassa virus pseudotype entry inhibition, cell reporter. actives 1.2% (n = 300,000). Potency, µM (series often up to 37.9 µM), inactives show at the highest dose activity change, negative = inhibition, most hits filed as inhibitors; calls by dose curve; tested in HEK293 cells; further: potency means the concentration at half of the fitted maximal effect; nearly all actives have a fitted effect of over 50% in size
FMDV antiviral – High Throughput Screening for Foot and Mouth Disease Virus Antivirals; FMDV antiviral cell-based qHTS; Potency, µM (doses to about 57.9 µM), for the others: at the top dose activity change, negative = inhibition, usual class: inhibitors; actives 1.2% (n = 410,000); calls by dose curve; tested in HEK293T cells; further: read-out not given here; potency means the concentration at half of the fitted maximal effect; nearly all actives have a fitted effect of over 45% in size
HCV inhibitor – qHTS Assay for Inhibitors of Hepatitis C Virus (HCV); Huh7.5.1 HCVcc-Cre infection, luciferase reporter, 44 h; Potency, µM (doses to about 41.8 µM), for the others: top-dose activity change, negative = inhibition, most hits filed as inhibitors; actives 3.4% (n = 340,000); AID 651820, 2012; active means well fitted inhibition curve with a large enough effect; inconclusive means small, poorly fitted or top-dose-only effect, or another doubt; inactive means no such curve, though single readings can be large or run the other way; further: potency means the concentration at half of the fitted maximal effect
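After 44 h co-culture of compound, cells and HCVcc-Cre (~0.5 moi), substrate is added for 15 min at room temperature and luciferase measured over 15 sec. Cells were seeded at 1,000/well and pre-cultured 4 h.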
Starred values were filed as active, the others as inactive; ? = inconclusive; . = no result given; [ ] = dose if it differs, or a comment. On the % scale 0 is the no-effect control and ±100 the full control effect.

SMILES	HCMV inh	MARV entry inh	Lassa entry inh	FMDV antiviral	HCV inhibitor
COC(=O)C1CCN(Cc2ccc3c(c2)CN(C(=O)C2Cc4ccccc4O2)CCO3)CC1 (centres undefined)	.	.	.	-11.7%	.
O=C(N/N=C/C1C(c2ccccc2)C1(Cl)Cl)c1cccc(Cl)c1 (centres undefined)	-23.2	22.8%	9.5%	0.0%	-21.9%
COc1cccc(C(=O)/C=C/c2ccc(OCC#N)c(OC)c2)c1	-100.0*	14.6µM*	?	?	?
CCOc1nc(Nc2ccc(OC)c(Cl)c2)nc(N2CCN(c3ccc(OC)cc3)CC2)n1	?	?	?	0.0%	10µM*
CCCC1(c2ccccc2)NC(=O)N(CC(=O)Nc2sc(-c3ccccc3)cc2C(=O)OCC)C1=O (centres undefined)	-61.8*	?	?	13.9%	-13.5%
CC(C)(C)c1ccc(-c2cn(-c3ccc(Br)cc3)c3[n+]2CCCS3)cc1	-97.6*	?	?	?	?
O=C(NNC(=O)c1ccccc1OCc1ccccc1)c1ccccc1O	-88.4*	-22.6%[46.1 µM]	-2.0%[46.1 µM]	8.3%	?
CC(=O)Nc1ccc(NC(=O)C(C)OC(=O)c2ccccc2NS(=O)(=O)c2cccs2)cc1 (centres undefined)	-1.0	-0.8%[46.1 µM]	?	-25.6%	-17.1%
COCCNCC(=O)N1c2ccccc2Sc2ccccc21	14.2	-15.0%	?	-4.6%	-0.8%
CCC(C)NC(=O)C(=O)Nc1c2c(nn1-c1ccccc1)CS(=O)(=O)C2 (centres undefined)	0.5	.	-7.8%[46.1 µM]	16.1%	.
CCn1c(=O)c(C(=O)CN(C)Cc2ccc(F)cc2)c(N)n(Cc2ccccc2)c1=O	-30.7	10µM*	-33.6%	-27.6%	14.0%
Cc1ccc(NC(=S)NNC(=O)C2CC2c2ccc(C)cc2)cc1 (centres undefined)	28.8	-12.8%	?	?	?
CCN(CC)CC(=O)Nc1ccc(-c2ccc(NC(=O)CN(CC)CC)c(OC)c2)cc1OC	-11.8	?	4.8%	0.0%	1.78µM*
CCOC(=O)c1sc2ncn(CC(=O)Nc3ccc(OCC)cc3)c(=O)c2c1C	-3.0	-17.6%[46.1 µM]	?	9.2%	.
CCOc1ccc(N2C(=O)/C(=C/c3ccc(C)o3)C(=O)NC2=S)cc1	1.7	.	.	39.8µM*	-4.9%
CCN1CCN(C(=O)c2ccc3c(c2)N(Cc2ccccc2)C(=O)c2ccccc2S3(=O)=O)CC1	7.8	-1.6%[46.1 µM]	5.9%[46.1 µM]	0.0%	-25.3%
Cc1ccccc1-c1noc(-c2ccc(N3CCC(C)CC3)c([N+](=O)[O-])c2)n1	12.7	?	1.2%[46.1 µM]	36.0%	.
O=C(N[C@H](C(=O)N1CCC[C@H]1C(=O)NCCc1ccccc1Cl)c1ccccc1)c1ccco1	-22.2	.	.	.	.
COc1cccc(CN(C)CC(=O)Nc2ccccc2C(C)C)c1	-64.7*	?	-14.3%	?	-18.1%
Nc1nc(Cl)cc(N2CCC(c3cc(-c4ccc(Cl)cc4Cl)n[nH]3)CC2)n1	-100.0*	?	?	?	22.4µM*
O=C1/C(=N\S(=O)(=O)c2cccs2)C([n+]2cccc(Cc3ccccc3)c2)=C([O-])c2ccccc21	.	2.82µM*	?	?	-77.3%
CCc1ccc(S(=O)(=O)c2nnn3c2nc(NCCc2ccccc2)c2sccc23)cc1	-80.8*	.	?	8.9%	.
Cc1cccc(C(=O)N[C@H](C(=O)Nc2ncc(C)s2)C(C)C)c1	-106.9*	4.7%[46.1 µM]	.	40.1%	?
CC(C)(C)n1nnnc1C(C1CC1)N1CCC(n2c(=O)[nH]c3ccccc32)CC1 (centres undefined)	-10.2	.	.	-25.9%	.
CCN(Cc1ccc2c(c1)OCCO2)C(=O)CSc1nc(C)nc2sc(C)c(C)c12	-37.9	.	.	31.6µM*	?
SMILES	HCMV inh	MARV entry inh	Lassa entry inh	FMDV antiviral	HCV inhibitor
O=C1C2C3C=CC(C4CC34)C2C(=O)N1/N=C/c1ccc([N+](=O)[O-])o1 (centres undefined)	?	?	?	?	11.2µM*
N#C/C(=N\Nc1ccccc1Cl)C(=O)c1ccccc1	-21.5	?	-0.7%	-5.2%	3.4%
O=C(Nc1cc(NC(=O)c2ccccc2Cl)ccc1Cl)c1ccccc1	-6.6	.	-7.0%[46.1 µM]	0.0%	.
Nc1nc(NCc2ccccc2)nc(NCc2ccccc2)c1[N+](=O)[O-]	?	?	5.0%	-26.1%	-21.4%
c1csc(CNc2ncnc3sccc23)c1	-78.5*	-28.7%	?	?	?
O=C(CSc1nnc(-c2ccccc2)n1Cc1ccco1)Nc1ccc(S(=O)(=O)N2CCCC2)cc1	-15.9	?	?	-27.6%	14.1µM*
CSC1=C(C#N)C(c2ccc(Cl)cc2)C2=C(CC(C)(C)CC2=O)N1 (centres undefined)	-67.9*	?	?	-8.4%	11.2µM*
